Screens from PubChem BioAssay.
GPR151 ag = activators of human GPR151 | Q8TDV0 | PathHunter beta-arrestin GPR151 cells, luminescence | activation, % at 11.2 µM | 1% of 650,000 active | AID 1508602; in the data active = activation above about 4.9%;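 also: 0% = median of compound wells and 100% = cells with positive control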
FBW7 act = activators of human E3 ligase FBW7. Q969H0. AlphaScreen FBW7–phospho-cyclin E peptide binding, activator screen. normalized activity (activation), % at 26.1 µM. 0.13% of 650,000 active. AID 1259310; in the data active = normalized activity above about 1.9%;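 also: purified mutant Fbw7 with reduced substrate affinity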
Target sequence (Q969H0 whole entry, looked up): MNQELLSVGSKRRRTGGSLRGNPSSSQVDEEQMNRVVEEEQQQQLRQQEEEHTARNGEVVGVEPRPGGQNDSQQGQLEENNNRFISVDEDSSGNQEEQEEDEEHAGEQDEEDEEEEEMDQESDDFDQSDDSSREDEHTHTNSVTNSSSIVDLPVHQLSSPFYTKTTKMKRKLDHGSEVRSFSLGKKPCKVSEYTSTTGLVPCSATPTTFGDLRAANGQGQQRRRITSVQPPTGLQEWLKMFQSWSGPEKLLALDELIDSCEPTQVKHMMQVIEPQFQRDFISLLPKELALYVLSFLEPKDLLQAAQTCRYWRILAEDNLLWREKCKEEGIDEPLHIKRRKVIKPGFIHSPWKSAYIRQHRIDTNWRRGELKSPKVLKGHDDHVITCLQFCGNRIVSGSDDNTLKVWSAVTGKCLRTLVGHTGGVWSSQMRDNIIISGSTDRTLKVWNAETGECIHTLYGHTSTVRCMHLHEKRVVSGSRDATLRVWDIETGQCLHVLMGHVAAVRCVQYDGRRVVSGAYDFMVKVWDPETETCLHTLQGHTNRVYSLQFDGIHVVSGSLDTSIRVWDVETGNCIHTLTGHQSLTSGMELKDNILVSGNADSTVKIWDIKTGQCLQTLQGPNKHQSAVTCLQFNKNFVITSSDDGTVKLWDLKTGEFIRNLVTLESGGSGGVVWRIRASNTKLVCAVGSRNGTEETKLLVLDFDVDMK
MITF inh = blocks human microphthalmia-associated transcription factor; inhibition, % at 2.6 µM; 0.91% of 650,000 active; AlphaScreen MITF homodimerization, bead proximity signal; in the data active = inhibition above about 50%;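 also: 0% = vehicle wells with protein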
TEAD-YAP block = TEAD-YAP interaction inhibition. HEK-TIYL cells, TEAD-Gal4/YAP UAS-luciferase luminescence. 1.4% of 640,000 active. inhibition, % at 9.12 µM. AID 1259422; in the data active = inhibition above about 32%;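 also: 0% = median of test compound wells and 100% = reference inhibitor wells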
* hit, by the source's call; . = not tested or not shown. Rows were chosen to be rich in hits. Some 3.4% of all compounds tested hit in one or more screens of this group.

SMILES	GPR151 ag	FBW7 act	MITF inh	TEAD-YAP block
CCCNc1nc(-c2ccc(C(N)=O)cc2)nc2c1ncn2-c1ccccc1	1	0	-7	52*
O=[N+]([O-])c1cccc(P(=O)(c2cccc([N+](=O)[O-])c2)N2CCCCC2)c1	1	0	4	-12
O=C(Nc1ccccn1)C1(c2cccs2)CCOCC1	1	0	14	6
CC(C)(C)NC(=O)C1CCCN(c2ncccn2)C1 (stereo unspecified)	-1	0	-4	9
COc1ccc(-c2c(Nc3ccc(C)c(F)c3)c(=O)c2=O)cc1	-1	1	79*	-11
O[N+]1=CC=CCC1=S.On1ccccc1=S.[Zn]	2	0	-113	100*
O=c1[nH]c(Nc2ccccc2)nnc1Cc1ccccc1Cl	0	0	-7	4
O=C(O)c1ccc(N2C(=O)c3ccc(Oc4ccc([N+](=O)[O-])cc4)cc3C2=O)cc1[N+](=O)[O-]	0	2.5*	-10	3
c1cncc(-c2csc(Nc3ccnc(Nc4ccc(N5CCOCC5)cc4)c3)n2)c1	2	0	-3	33*
O=C(NCCOc1cccnc1)c1ccc(-n2cc(NC(=O)c3ccoc3)cn2)cc1	-1	0	-10	52*
O=C(c1ccco1)N1CCN(C(=O)N2c3ccccc3Sc3ccccc32)CC1	0	0	22	51*
COCC(=O)NC(c1ccccc1)c1cc(Cl)c2cccnc2c1O (stereo unspecified)	0	0	27	24
Cc1cccc(OCC(=O)Nc2nccs2)c1	-6	0	-11	54*
O=C1OC(c2ccc(Cl)c([N+](=O)[O-])c2)=N/C1=C/c1cccc(Cl)c1	-1	0	1	-2
Cc1cnc(NCc2ccc3c(c2)OCO3)nc1Nc1ccc(N2CCOCC2)cc1	-1	0	16	42*
CCOc1cccc(N2C(=O)/C(=C/c3ccc(O)c(OCC)c3)C(=O)NC2=S)c1	0	0	15	11
COc1cc(N2CCOCC2)ccc1/C=C1\C(=O)NC(=O)N(Cc2ccco2)C1=O	0	0	66*	-6
CS(=O)(=O)N(CC(=O)Nc1ccc(Cl)cc1)c1ccc(OCc2ccccc2)cc1	-2	0	-3	-10
Cc1cc(-c2ccccc2)n(-c2cc(Nc3cccc(F)c3)ncn2)n1	2	0	1	-10
COc1ccccc1Nc1nc(C2(C)CC(CC(C)C)C(=O)O2)cs1 (stereo unspecified)	-1	0	8	55*
CNC(=S)N/N=C\c1ccc([N+](=O)[O-])cc1	-1	0	2	34*
O=C(NCc1ccco1)c1ccc(N2CC3CC(C2)c2cccc(=O)n2C3)c(NC(=O)c2ccccc2Cl)c1 (stereo unspecified)	-1	0	-1	-9
CC(=O)NCCN1C(=O)C(=O)/C(=C(\O)c2ccc(Cl)cc2)C1c1ccc([N+](=O)[O-])cc1 (stereo unspecified)	0	0	14	15
Cc1ccc(C(=O)Nc2sc(C)c(C)c2C(=O)O)cc1	-2	0	-4	49*
Cn1c(NCc2ccncc2)nc2ccccc21	0	0	-22	-4
SMILES	GPR151 ag	FBW7 act	MITF inh	TEAD-YAP block
N#C/C(=C\c1cccc2ccccc12)c1nnc2n1CCCCC2	0	0	12	-2
CCOC(=O)c1ccccc1Nc1cn(C(C)=O)c2ccccc12	0	0	14	52*
COc1cc(Nc2nccn3c(-c4ccccc4)cnc23)cc(OC)c1OC	0	-1	-14	59*
Cc1c(Cl)cccc1NC(=O)C1CCCN(c2nnc(N3CCCC3=O)s2)C1 (stereo unspecified)	-2	0	-4	-2
c1cnn(CCCNc2nncc(-c3ccc4c(c3)OCO4)n2)c1	0	1	-14	85*
CCCCC[C@@H](O)CC[C@H]1[C@H](O)CC(=O)[C@@H]1CCCCCCC(=O)O	2	.	22	.
Cc1cnc(Nc2ccc(C(F)(F)F)cc2)nc1Nc1ccc(N2CCOCC2)cc1	2	0	15	49*
Nc1cccc(F)c1Nc1ccc2c(cnn2-c2cccc(C(=O)NCCN3CCOCC3)c2)c1	0	0	-14	79*
O=C(COc1ccc(Cl)cc1Br)N/N=C/c1ccc(O)c([N+](=O)[O-])c1	1	0	0	2
Cc1cc(Nc2ccccc2F)nc2cccc(O)c12	2	0	2	43*
O=C1CC(c2ccc3c(c2)OCCO3)Oc2ccccc21 (stereo unspecified)	-1	0	6	-32
CCOC(=O)C(C(C)=O)C(c1ccccc1)C(C#N)C#N (stereo unspecified)	-1	0	11	-2
COc1ccc(NC(=S)NCC(c2ccco2)N2CCCC2)cc1 (stereo unspecified)	-1	0	6	2
CCOC(=O)C1CCN(C(=O)Nc2ccc(NC(=O)C3CCN(C(=O)OCC)CC3)cc2)CC1	1	6.1*	4	-3
Cc1ccc([N+](=O)[O-])c(OCCN2CCNCC2)c1	0	0	47	3
COc1ccc(/C=C2/C(=O)NC(=O)N(C3CCCCCC3)C2=O)cc1OC	-2	-1	17	4
CC1CN(c2nc(N)c3c(N)nc4c(c3c2C#N)CC(=O)N4C2CCCC2)CC(C)O1 (stereo unspecified)	-1	0	9	1
O=C(Nc1ccc(Oc2ccccc2)cc1)c1ccc(F)c(S(=O)(=O)N2CCN(c3cccc(Cl)c3)CC2)c1	2	0	3	41*
COc1ccc(/C=C2\C=C(c3ccccc3)N(c3ccc(C)cc3C)C2=O)cc1	0	1	27	45*
CCN1CCN(Cc2ccc(NC(=O)Nc3cc(F)ccc3F)cc2)CC1	-1	0	0	40*
COc1ccc(-c2nc(Nc3ccc(N4CCOCC4)cc3)c3[nH]cnc3n2)cc1	0	0	-5	64*
CCn1c(N2CCC(C(=O)NC3CCN(Cc4ccccc4)CC3)CC2)nc2ccccc21	0	0	9	39*
COCCCn1c(C)cc(C(=O)CSc2ncnc3sccc23)c1C	0	0	14	43*
CCCCC(=O)NCCNc1nc(C)nc2sc3c(c12)CCCC3	1	0	10	33*
CNC(=O)/C(C#N)=C/c1c(Oc2cc(C)ccc2C(C)C)nc2ccccn2c1=O	-6	0	8	34*
O=C(COc1ccc(CO)cc1Cl)Nc1ccccc1	-3	1	10	49*
CC(=O)Nc1sc(Cc2ccc3c(c2)OCO3)c(C)c1C(N)=O	-1	0	2	-2
CCOCCCNC(=O)Cn1ncc2ccccc21	-1	0	4	4
COc1ccccc1C(=O)NCCn1cc(SCC(=O)Nc2ccc(Br)cc2)c2ccccc21	0	2.0*	8	5
